Compound in the experiment: Cc1cc(ccc1-c1ccccc1)C(=O)N1CCCN(CC1)C(=O)CCl [compound 10]
Briefly: probe-labelled cysteine peptide fold change vs DMSO (competition) (log2 fold change); higher = less target engagement (more negative = stronger competition). The conditions noted are these: THP-1, incubation time: 4 h.

Targets with the largest changes are over-represented here; the source holds about 21,000 in all.
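Further: competitive profiling in live THP-1 cells: cysteine peptides tagged with an iodoacetamide desthiobiotin (IA-DTB) probe, intensity after compound treatment relative to DMSO-treated cells.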

Sequence of UniProt O14593 (O14593 whole entry): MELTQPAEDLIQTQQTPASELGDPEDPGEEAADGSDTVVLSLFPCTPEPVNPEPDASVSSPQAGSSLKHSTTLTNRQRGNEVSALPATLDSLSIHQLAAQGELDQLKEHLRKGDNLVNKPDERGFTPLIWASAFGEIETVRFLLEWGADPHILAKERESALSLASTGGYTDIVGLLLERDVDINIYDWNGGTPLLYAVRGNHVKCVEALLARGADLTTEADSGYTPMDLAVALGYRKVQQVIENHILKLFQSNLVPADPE
Sequence of UniProt Q13129 (Q13129 whole entry, looked up): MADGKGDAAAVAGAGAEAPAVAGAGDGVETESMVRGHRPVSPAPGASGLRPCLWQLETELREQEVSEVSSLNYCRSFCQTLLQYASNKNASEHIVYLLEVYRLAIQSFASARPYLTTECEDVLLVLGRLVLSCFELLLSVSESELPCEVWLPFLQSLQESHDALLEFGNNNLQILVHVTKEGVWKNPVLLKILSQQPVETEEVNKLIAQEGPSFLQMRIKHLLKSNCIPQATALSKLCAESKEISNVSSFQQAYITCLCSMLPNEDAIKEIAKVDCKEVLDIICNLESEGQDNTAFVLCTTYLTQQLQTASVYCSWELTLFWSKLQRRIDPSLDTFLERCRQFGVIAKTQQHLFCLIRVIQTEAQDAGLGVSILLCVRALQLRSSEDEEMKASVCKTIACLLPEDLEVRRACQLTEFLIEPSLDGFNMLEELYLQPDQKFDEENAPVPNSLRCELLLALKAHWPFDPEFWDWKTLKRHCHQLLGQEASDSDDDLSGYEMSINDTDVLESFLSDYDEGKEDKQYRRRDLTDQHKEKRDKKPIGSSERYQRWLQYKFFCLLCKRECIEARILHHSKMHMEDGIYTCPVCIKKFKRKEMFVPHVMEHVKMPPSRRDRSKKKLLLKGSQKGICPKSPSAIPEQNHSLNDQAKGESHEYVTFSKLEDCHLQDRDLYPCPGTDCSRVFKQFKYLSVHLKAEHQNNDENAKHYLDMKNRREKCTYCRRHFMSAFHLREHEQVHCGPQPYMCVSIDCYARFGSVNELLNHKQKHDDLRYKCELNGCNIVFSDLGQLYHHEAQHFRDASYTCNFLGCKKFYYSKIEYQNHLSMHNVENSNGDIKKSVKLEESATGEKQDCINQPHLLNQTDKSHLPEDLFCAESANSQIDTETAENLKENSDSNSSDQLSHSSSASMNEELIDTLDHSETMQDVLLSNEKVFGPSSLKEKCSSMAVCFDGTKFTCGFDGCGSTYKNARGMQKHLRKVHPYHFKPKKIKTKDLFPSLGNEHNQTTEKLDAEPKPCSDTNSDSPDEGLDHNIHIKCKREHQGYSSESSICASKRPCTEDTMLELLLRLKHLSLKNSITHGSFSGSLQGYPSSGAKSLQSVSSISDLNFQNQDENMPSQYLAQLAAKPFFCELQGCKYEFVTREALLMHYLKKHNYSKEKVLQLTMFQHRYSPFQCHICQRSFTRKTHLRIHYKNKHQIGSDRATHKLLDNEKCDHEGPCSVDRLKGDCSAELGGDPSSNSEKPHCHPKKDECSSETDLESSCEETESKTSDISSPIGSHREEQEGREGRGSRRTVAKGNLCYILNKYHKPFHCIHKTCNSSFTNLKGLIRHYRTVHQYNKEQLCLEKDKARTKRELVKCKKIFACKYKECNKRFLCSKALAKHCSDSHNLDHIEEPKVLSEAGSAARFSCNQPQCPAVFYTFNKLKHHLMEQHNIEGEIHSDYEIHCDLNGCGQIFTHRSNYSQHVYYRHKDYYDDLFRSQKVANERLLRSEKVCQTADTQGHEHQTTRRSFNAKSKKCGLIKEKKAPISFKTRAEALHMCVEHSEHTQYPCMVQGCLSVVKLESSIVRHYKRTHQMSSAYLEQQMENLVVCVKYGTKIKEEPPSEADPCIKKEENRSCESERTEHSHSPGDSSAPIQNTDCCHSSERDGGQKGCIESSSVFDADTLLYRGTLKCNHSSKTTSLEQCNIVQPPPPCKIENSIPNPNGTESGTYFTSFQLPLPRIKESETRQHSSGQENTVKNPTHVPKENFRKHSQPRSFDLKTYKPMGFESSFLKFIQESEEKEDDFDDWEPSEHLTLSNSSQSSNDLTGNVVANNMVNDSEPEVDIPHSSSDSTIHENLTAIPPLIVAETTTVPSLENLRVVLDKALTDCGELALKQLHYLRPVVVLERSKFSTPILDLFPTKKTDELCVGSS
Sequence of UniProt P47897 (P47897 whole entry, looked up): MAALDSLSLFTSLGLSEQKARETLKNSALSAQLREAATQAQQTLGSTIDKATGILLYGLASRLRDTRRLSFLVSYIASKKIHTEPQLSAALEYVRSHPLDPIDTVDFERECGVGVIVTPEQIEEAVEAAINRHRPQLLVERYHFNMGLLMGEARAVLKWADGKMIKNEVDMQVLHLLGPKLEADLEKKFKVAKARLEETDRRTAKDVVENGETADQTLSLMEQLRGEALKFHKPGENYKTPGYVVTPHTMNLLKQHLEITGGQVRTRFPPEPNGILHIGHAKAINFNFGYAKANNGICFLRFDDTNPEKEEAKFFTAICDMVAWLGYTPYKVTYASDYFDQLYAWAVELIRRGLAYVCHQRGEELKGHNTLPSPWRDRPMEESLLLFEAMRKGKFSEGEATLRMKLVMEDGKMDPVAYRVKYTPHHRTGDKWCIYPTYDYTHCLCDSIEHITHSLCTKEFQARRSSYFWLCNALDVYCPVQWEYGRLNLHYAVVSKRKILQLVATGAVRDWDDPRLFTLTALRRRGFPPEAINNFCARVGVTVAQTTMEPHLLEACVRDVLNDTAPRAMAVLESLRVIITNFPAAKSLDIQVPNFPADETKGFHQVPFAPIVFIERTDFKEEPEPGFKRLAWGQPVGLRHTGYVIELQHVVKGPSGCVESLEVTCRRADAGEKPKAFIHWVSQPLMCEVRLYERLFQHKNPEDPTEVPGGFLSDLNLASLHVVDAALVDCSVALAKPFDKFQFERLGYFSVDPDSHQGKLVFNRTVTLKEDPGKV
Sequence of UniProt Q7Z6M1 (Q7Z6M1 whole entry, looked up): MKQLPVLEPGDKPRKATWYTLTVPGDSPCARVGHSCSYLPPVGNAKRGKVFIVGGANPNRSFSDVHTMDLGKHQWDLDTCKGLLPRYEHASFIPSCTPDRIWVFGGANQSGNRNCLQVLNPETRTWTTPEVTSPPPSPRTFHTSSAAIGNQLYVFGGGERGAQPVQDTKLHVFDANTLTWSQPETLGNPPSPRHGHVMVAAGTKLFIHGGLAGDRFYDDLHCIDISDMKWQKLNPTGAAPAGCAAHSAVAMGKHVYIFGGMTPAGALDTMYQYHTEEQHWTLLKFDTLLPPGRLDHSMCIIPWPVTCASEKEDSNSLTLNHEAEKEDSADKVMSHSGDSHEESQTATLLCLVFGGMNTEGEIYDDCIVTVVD
Sequence of UniProt P62191 (P62191 whole entry, looked up): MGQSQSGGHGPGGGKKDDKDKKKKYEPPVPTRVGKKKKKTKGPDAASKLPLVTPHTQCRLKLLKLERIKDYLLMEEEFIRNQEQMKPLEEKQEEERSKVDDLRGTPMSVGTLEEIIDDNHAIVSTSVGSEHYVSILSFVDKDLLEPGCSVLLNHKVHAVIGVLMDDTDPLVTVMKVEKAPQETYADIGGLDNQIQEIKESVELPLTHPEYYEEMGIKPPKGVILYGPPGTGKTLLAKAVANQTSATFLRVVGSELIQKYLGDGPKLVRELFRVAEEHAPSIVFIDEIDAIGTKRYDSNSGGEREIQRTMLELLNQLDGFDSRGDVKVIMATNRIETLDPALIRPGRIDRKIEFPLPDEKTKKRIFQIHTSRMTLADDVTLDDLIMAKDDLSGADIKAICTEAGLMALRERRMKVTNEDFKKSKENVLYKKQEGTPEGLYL
Sequence of UniProt Q8WUK0 (Q8WUK0 whole entry, looked up): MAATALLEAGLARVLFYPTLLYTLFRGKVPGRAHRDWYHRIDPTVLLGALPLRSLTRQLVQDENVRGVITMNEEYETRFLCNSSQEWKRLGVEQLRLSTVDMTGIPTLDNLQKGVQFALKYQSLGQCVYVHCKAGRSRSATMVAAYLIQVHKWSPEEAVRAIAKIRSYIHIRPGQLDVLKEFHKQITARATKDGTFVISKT
Sequence of UniProt Q06124 (Q06124 whole entry, looked up): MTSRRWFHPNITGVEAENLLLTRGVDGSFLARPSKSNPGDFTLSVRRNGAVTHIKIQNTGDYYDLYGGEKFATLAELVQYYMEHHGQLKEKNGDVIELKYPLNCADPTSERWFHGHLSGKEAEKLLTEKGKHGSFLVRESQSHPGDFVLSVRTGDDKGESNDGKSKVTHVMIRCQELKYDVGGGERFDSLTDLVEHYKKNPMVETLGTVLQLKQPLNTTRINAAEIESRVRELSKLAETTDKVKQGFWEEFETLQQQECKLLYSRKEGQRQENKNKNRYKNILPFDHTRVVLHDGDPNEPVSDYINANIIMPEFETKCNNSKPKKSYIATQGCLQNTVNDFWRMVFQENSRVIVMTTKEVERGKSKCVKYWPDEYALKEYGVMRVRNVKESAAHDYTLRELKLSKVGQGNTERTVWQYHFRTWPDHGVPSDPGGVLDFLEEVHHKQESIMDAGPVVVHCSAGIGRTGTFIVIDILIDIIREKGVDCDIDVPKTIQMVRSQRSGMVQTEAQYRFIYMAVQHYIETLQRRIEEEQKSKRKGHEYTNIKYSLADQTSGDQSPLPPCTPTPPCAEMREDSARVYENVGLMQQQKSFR
Sequence of UniProt Q99873 (Q99873 whole entry, looked up): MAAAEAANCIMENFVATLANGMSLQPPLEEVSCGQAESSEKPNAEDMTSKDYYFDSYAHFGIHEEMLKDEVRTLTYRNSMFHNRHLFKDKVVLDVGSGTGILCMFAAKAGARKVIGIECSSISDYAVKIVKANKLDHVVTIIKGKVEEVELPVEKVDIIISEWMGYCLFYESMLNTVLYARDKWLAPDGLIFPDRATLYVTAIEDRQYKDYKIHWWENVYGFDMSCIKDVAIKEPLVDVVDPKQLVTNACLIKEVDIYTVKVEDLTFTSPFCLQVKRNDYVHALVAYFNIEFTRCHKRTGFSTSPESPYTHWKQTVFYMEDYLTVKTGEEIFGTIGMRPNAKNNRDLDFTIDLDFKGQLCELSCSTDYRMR

As to “PRMT3_O60678_67_LFTSAEETFSHCK (UniProt O60678)”, the “probe-labelled cysteine peptide fold change” value (10 µM) was 0.049 and the “probe-labelled cysteine peptide fold change” value (50 µM) came out at 0.0747.
Turning to “PRMT1_Q99873_103_DKVVLDVGSGTGILCMFAAK (UniProt Q99873)”, the “probe-labelled cysteine peptide fold change” value was -0.168 (10 µM) and -0.709 (50 µM).
On to “PRR14L_Q5THK1_1503_AQDPSSAGCDQIHGAFAK (UniProt Q5THK1)”, for which the “probe-labelled cysteine peptide fold change” value (10 µM) was -0.388 and the “probe-labelled cysteine peptide fold change” value (50 µM) was -1.59.
As to “RHOC_P08134_16_KLVIVGDGACGK<|>RHOA_P61586_16_KLVIVGDGACGK (UniProt P61586+P08134)”, the “probe-labelled cysteine peptide fold change” value (10 µM) was -0.0365 and the “probe-labelled cysteine peptide fold change” value (50 µM) is -0.193.
On to “RANBP2_P49792_707_AEDIENDALSPEEQEECK (UniProt P49792)”, for which the “probe-labelled cysteine peptide fold change” value by setting is: (10 µM) 0.0365; (50 µM) 0.0945.
With “RFXANK_O14593_205_CVEALLAR (UniProt O14593)”, the “probe-labelled cysteine peptide fold change” value by setting is: (10 µM) 0.0175; (50 µM) -0.265.
Taken in the same sequence, the figures for “RANBP2_P49792_2982_VCANHVITK (UniProt P49792)” were 0.0357 and 0.111.
Take “RNF113A_O15541_202_WDYQPDICK<|>RNF113B_Q8IZP6_196_WDYQPDICK (UniProt Q8IZP6+O15541)”: the “probe-labelled cysteine peptide fold change” value (10 µM) is -0.0623 and the “probe-labelled cysteine peptide fold change” value (50 µM) is -0.145.
Consider “PTPMT1_Q8WUK0_127+132_YQSLGQCVYVHCK (UniProt Q8WUK0)”, for which the “probe-labelled cysteine peptide fold change” value (10 µM) came to 0.0587 and the “probe-labelled cysteine peptide fold change” value (50 µM) is -0.0194.
Taken in the same sequence, the figures for “PRPF6_O94906_837_KCEHDPHVLLAVAK (UniProt O94906)” were -0.315 and 0.18.
Taken in the same sequence, the figures for “PSMD11_O00231_257_YMLLCK (UniProt O00231)” were 0.248 and 0.241.
On the same counts, the results for “PRKDC_P78527_373_GYGLFAGPCK (UniProt P78527)” are -0.037 and 0.131.
In the case of “RABGEF1_Q9UJ41_359_DLSIEEQSECAQDFYHNVAER (UniProt Q9UJ41)”, the “probe-labelled cysteine peptide fold change” value (10 µM) is -0.389 and the “probe-labelled cysteine peptide fold change” value (50 µM) is -0.123.
“PSME1_Q06323_101_KKGEDEDKGPPCGPVNCNEK (UniProt Q06323)”: the “probe-labelled cysteine peptide fold change” value is, setting by setting: (10 µM) -0.428; (50 µM) -1.54.
In the case of “RABEPK_Q7Z6M1_36_VGHSCSYLPPVGNAK (UniProt Q7Z6M1)”, the “probe-labelled cysteine peptide fold change” value reads like this: (10 µM) -0.218; (50 µM) -0.0672.
Taken in the same sequence, the figures for “RANBP2_P49792_1749_CIACQCPSK (UniProt P49792)” were 0.0505 and 0.0953.
On the same counts, the results for “PRR14L_Q5THK1_1483_DTESCTSPCLLGAPR (UniProt Q5THK1)” are -0.528 and -1.12.
On the same counts, the results for “RGS14_O43566_183_ECLLAEAEGR (UniProt O43566)” are -0.0353 and 0.16.
Take “PUM1_Q14671_980_CIECVQPQSLQFIIDAFK (UniProt Q14671)”: the “probe-labelled cysteine peptide fold change” value is 0.213 (10 µM) and -0.0133 (50 µM).
On the same counts, the results for “RANGAP1_P46060_169_ILAAALTECHRK (UniProt P46060)” are -0.159 and -0.379.
As for “QARS_P47897_665_GPSGCVESLEVTCR (UniProt P47897)”, the “probe-labelled cysteine peptide fold change” value was -0.11 (10 µM) and 0.446 (50 µM).
Taken in the same sequence, the figures for “RGPD3_A6NKT7_349_GEAGQNLLEMMACDR<|>RGPD1_P0DJD0_340_GEAGQNLLEMMACDR<|>RGPD2_P0DJD1_348_GEAGQNLLEMMACDR<|>RANBP2_P49792_348_GEAGQNLLEMMACDR<|>RGPD4_Q7Z3J3_349_GEAGQNLLEMMACDR (UniProt Q7Z3J3+P49792+P0DJD1+P0DJD0+A6NKT7)” were -0.0339 and 0.0903.
In the case of “PTPN11_Q06124_318_CNNSKPK (UniProt Q06124)”, the “probe-labelled cysteine peptide fold change” value (10 µM) was -0.31 and the “probe-labelled cysteine peptide fold change” value (50 µM) was -1.11.
Regarding “RLF_Q13129_1494_VCQTADTQGHEHQTTR (UniProt Q13129)”, the “probe-labelled cysteine peptide fold change” value was 0.131 (10 µM) and -0.309 (50 µM).
Taken in the same sequence, the figures for “RB1CC1_Q8TDY2_603_VPLLCDFEPLHQHVLALHNLVK (UniProt Q8TDY2)” were -0.156 and -1.09.
For the target “PSMA7_O14818_91_ARVECQSHR (UniProt O14818)”, the “probe-labelled cysteine peptide fold change” value runs as follows: (10 µM) -0.0556; (50 µM) 0.107.
As for “PRPS1_P60891_41_KFSNQETCVEIGESVR (UniProt P60891)”, the “probe-labelled cysteine peptide fold change” value reads like this: (10 µM) 0.0818; (50 µM) 0.329.
Regarding “PSMC1_P62191_58_LPLVTPHTQCR (UniProt P62191)”, the “probe-labelled cysteine peptide fold change” value by setting is: (10 µM) -0.0192; (50 µM) 0.104.
Taken in the same sequence, the figures for “RACGAP1_Q9H0H5_419_VDDIHAICSLLK (UniProt Q9H0H5)” were 0.00786 and 0.00467.
Turning to “RGPD3_A6NKT7_141_LKEQLLDCEGEDGWNK<|>RGPD8_O14715_141_LKEQLLDCEGEDGWNK<|>RANBP2_P49792_141_LKEQLLDCEGEDGWNK<|>RGPD4_Q7Z3J3_141_LKEQLLDCEGEDGWNK (UniProt Q7Z3J3+P49792+O14715+A6NKT7)”, the “probe-labelled cysteine peptide fold change” value is -0.113 (10 µM) and -0.334 (50 µM).
Regarding “REPIN1_Q9BWE0_433+436_VHSGERPFACEECGR (UniProt Q9BWE0)”, the “probe-labelled cysteine peptide fold change” value was -0.108 (10 µM) and -0.289 (50 µM).
For the target “RBM34_P42696_196_TVFVGNLPVTCNK (UniProt P42696)”, the “probe-labelled cysteine peptide fold change” value runs as follows: (10 µM) 0.0157; (50 µM) -0.186.
Consider “PXN_P49023_523_ECFTPFVNGSFFEHDGQPYCEVHYHER (UniProt P49023)”, for which the “probe-labelled cysteine peptide fold change” value by setting is: (10 µM) 0.032; (50 µM) 0.12.

These data come from the supplement of paper PMC12067093, “Discovery and optimisation of a covalent ligand for TRIM25 and its application to targeted protein ubiquitination” (Chemical Science, 2025).
